Some test systems named below: HCT-15 colon; HT29 colon; SNB-75 CNS; SNB-19 CNS; U251 CNS; PC-3 prostate; SK-MEL-5 melanoma; UACC-62 melanoma; LOX IMVI melanoma; SK-MEL-28 melanoma.
Assay in all cases: NCI-60 one-dose screen, 48 h (100 = growth as untreated, 0 = no growth, -100 = all killed)
Conditions in all cases: 10 µM unless noted

Compounds without any hit were thinned out: in the full panel of roughly 83,000, 20% have a hit.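 Single-concentration screen, 48 h exposure, 96-well plates. Endpoint: percent growth. Below 10 = active.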 Unmarked numbers belong to inactive results. Activity calls are given as the source filed them.

On to `COc1ccc(NC(=O)Cn2c(=O)sc3c(-c4ccc(Cl)cc4)cc(-c4ccc(Cl)cc4)nc32)cc1`, for which the growth in the experiment on HCT-15 colon was 93.3%; in the experiment with HT29 colon it was 82.7%; with SNB-75 CNS it was 89.5%; in the experiment with SNB-19 CNS, 105%; in the experiment on U251 CNS, 103%; in the experiment on PC-3 prostate, 95.4%. In addition, the growth in the experiment on SK-MEL-5 melanoma is 98.6%; with UACC-62 melanoma it was 85.6%; in the experiment with LOX IMVI melanoma, 91.1%; in the experiment on SK-MEL-28 melanoma, 103%.
On to `C=C1C(=O)O[C@H]2[C@H]1CC/C(COC(=O)NCc1[nH]nc3ccccc13)=C\CC[C@@]1(C)O[C@@H]21`, for which the growth is 5.35% (active) in the experiment with HCT-15 colon; -32.6% (active) with HT29 colon; 64.9% in the experiment on SNB-75 CNS; 67.8% in the experiment with SNB-19 CNS; 27.5% in the experiment on U251 CNS; 28.8% with PC-3 prostate. The growth in the experiment on SK-MEL-5 melanoma is 25.7%; in the experiment with UACC-62 melanoma, 16.5%; in the experiment on LOX IMVI melanoma it was -17.2% (active); in the experiment on SK-MEL-28 melanoma, 30.3%.
`COc1ncnc2[nH]cc(CN3CCN(c4ccc(F)cc4)CC3)c12`: the growth with HCT-15 colon is 104%; in the experiment on HT29 colon, 91.2%; in the experiment with SNB-75 CNS it was 100%; in the experiment on SNB-19 CNS, 102%; in the experiment on U251 CNS, 99.2%; in the experiment on PC-3 prostate, 100%. Also, the growth was 103% in the experiment with SK-MEL-5 melanoma, 106% in the experiment with UACC-62 melanoma, 106% in the experiment with LOX IMVI melanoma and 114% in the experiment with SK-MEL-28 melanoma.
With `COc1ccc2nc3cc(Cl)ccc3c(NC(=O)CSc3ccc(Cl)cc3)c2c1`, the growth is -53.6% (active) in the experiment with HCT-15 colon; -78.3% (active) with HT29 colon; -99.2% (active) in the experiment on SNB-75 CNS; -86.4% (active) with SNB-19 CNS; -90.6% (active) in the experiment with U251 CNS; -81.8% (active) in the experiment on PC-3 prostate. Besides, the growth with SK-MEL-5 melanoma is -98% (active); in the experiment with UACC-62 melanoma, -80% (active); in the experiment with LOX IMVI melanoma it was -80.3% (active); in the experiment on SK-MEL-28 melanoma, -96.8% (active).
Turning to `CCOc1cc(/C=N\NC(=O)C[N+](C)(C)C)ccc1O`, the growth in the experiment on HCT-15 colon is 103%; in the experiment on HT29 colon, 105%; in the experiment with SNB-75 CNS it was 106%; in the experiment with SNB-19 CNS, 117%; with U251 CNS, 105%; in the experiment on PC-3 prostate, 99.6%. For the same compound, the growth is 105% in the experiment on SK-MEL-5 melanoma, 111% with UACC-62 melanoma, 103% with LOX IMVI melanoma and 117% in the experiment with SK-MEL-28 melanoma.
In the case of `CC(=O)OC[C@H]1O[C@@H](n2c(=O)cc(N)[nH]c2=O)C(OC(C)=O)[C@@H]1OC(C)=O` (stereo not given in full), the growth with HCT-15 colon was 99.7%; in the experiment on HT29 colon, 106%; in the experiment on SNB-75 CNS, 75.9%; in the experiment on SNB-19 CNS it was 98.7%; in the experiment on U251 CNS it was 97.7%; in the experiment with PC-3 prostate, 95.3%. Further, the growth is 99.5% in the experiment on SK-MEL-5 melanoma, 94.6% with UACC-62 melanoma, 99.9% in the experiment on LOX IMVI melanoma and 110% with SK-MEL-28 melanoma.
Turning to `Cc1ccc(Nc2cccc3ccccc23)cc1`, the growth in the experiment with HCT-15 colon is 79.1%; in the experiment with HT29 colon it was 83.9%; in the experiment on SNB-75 CNS, 79.7%; in the experiment on SNB-19 CNS, 90.3%; with U251 CNS, 90.8%; in the experiment on PC-3 prostate it was 73.9%. Further, the growth was 96.1% in the experiment on SK-MEL-5 melanoma, 85.4% in the experiment with UACC-62 melanoma, 79.9% with LOX IMVI melanoma and 98.5% in the experiment on SK-MEL-28 melanoma.
Turning to `CCOC(=O)c1ccc2c(c1)[n+](=O)c(C(=O)c1ccc3ccccc3c1)c(C(F)(F)F)n2[O-]`, the growth in the experiment on HCT-15 colon is -96.1% (active); in the experiment on HT29 colon, -97.4% (active); in the experiment with SNB-75 CNS, -100% (active); in the experiment on SNB-19 CNS, -85.5% (active); in the experiment with U251 CNS, -100% (active); in the experiment with PC-3 prostate, -99.2% (active). Besides, the growth was -100% (active) in the experiment with SK-MEL-5 melanoma, -97.2% (active) in the experiment on UACC-62 melanoma, -97.5% (active) with LOX IMVI melanoma and -96.3% (active) in the experiment on SK-MEL-28 melanoma.
As to `COC(=O)[C@@H](Cc1c[nH]c2ccccc12)NC(=O)/C=C/c1ccccc1`, the growth was 13.7% with HCT-15 colon; 85.5% in the experiment on HT29 colon; 15.3% in the experiment on SNB-75 CNS; 46.4% with SNB-19 CNS; 14.2% in the experiment on U251 CNS; 18.7% with PC-3 prostate. In addition, the growth in the experiment with SK-MEL-5 melanoma was 31.4%; in the experiment on UACC-62 melanoma, 44.1%; in the experiment with LOX IMVI melanoma it was 38.3%; in the experiment on SK-MEL-28 melanoma, 44.3%.
As for `CC(C)[C@@]12C[C@@H](OC(=O)C3CO3)[C@@](C)(O1)[C@@H]1CC[C@@H](C)[C@H]1[C@@H]2OC(=O)/C=C/c1ccccc1` (stereo not given in full), the growth with HCT-15 colon was 98.1%; with HT29 colon, 93.9%; with SNB-75 CNS, 80.5%; with SNB-19 CNS it was 94.4%; in the experiment on U251 CNS, 76.1%; in the experiment with PC-3 prostate, 86.2%. Also, the growth was 97.6% with SK-MEL-5 melanoma, 77.4% in the experiment with UACC-62 melanoma, 88.5% with LOX IMVI melanoma and 110% with SK-MEL-28 melanoma.
For the compound `CC(C)(C)c1nn(-c2ccccc2)c2c1C(=O)CSC(c1ccc3c(c1)OCO3)N2` (stereo not given), the growth in the experiment with HCT-15 colon is 89.9%; in the experiment on HT29 colon, 100%; in the experiment with SNB-75 CNS it was 98.4%; with SNB-19 CNS, 101%; with U251 CNS, 107%; in the experiment with PC-3 prostate, 84.4%. The growth in the experiment with SK-MEL-5 melanoma was 110%; in the experiment on UACC-62 melanoma, 85.3%; with LOX IMVI melanoma, 87%; with SK-MEL-28 melanoma, 109%.
As to `CCSCC1CC(O)(c2ccccc2)C(c2ccccc2)C(c2ccc(F)cc2)O1` (stereo not given), the growth in the experiment with HCT-15 colon is 3.78% (active); in the experiment with HT29 colon it was -18.7% (active); in the experiment with SNB-75 CNS, -14% (active); in the experiment with SNB-19 CNS it was 8.78% (active); in the experiment with U251 CNS, -11.8% (active); with PC-3 prostate, -21.1% (active). For the same compound, the growth was -84.2% (active) with SK-MEL-5 melanoma, -44.4% (active) in the experiment on UACC-62 melanoma, -64.5% (active) in the experiment with LOX IMVI melanoma and -39.4% (active) in the experiment with SK-MEL-28 melanoma.
Regarding `COc1ccc(/C(C)=N/NC(=O)CSc2nc3ccccc3c(=O)n2CCc2ccc(S(N)(=O)=O)cc2)cc1`, the growth with HCT-15 colon was 65.3%; in the experiment on HT29 colon it was -10% (active); in the experiment on SNB-75 CNS, -26.2% (active); with SNB-19 CNS, 35.4%; in the experiment on U251 CNS it was -32.9% (active); with PC-3 prostate it was -12.8% (active). Further, the growth is -26.3% (active) with SK-MEL-5 melanoma, 27.3% in the experiment with UACC-62 melanoma, 28.3% in the experiment on LOX IMVI melanoma and 43.1% in the experiment on SK-MEL-28 melanoma.

The values are drawn from PubChem BioAssay (NCI).
